PubChem BioAssay
Results filed as inconclusive are left out. Active and inactive are the calls of the source. Unless noted, the limit is not given here; nearly all actives have AC50 up to about 26 µM.

Columns and labels:
[1] = growth inhibition of DIPG glioma cells, dose response, cell-based, SU-DIPG-XVII, MIPE5.0, CellTiter-Glo, qHTS (AID 1347060); conditions: SU-DIPG-XVII viability, CellTiter-Glo ATP luminescence;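 as to AC50: cells exposed to compound for 48 hours before viability readout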
[2] = viability loss in pontine glioma line – cell-based, SU-DIPG-XXV, MIPE5.0, CellTiter-Glo, qHTS, dose response (AID 1347065); conditions: CellTiter-Glo ATP luminescence;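 also: cells exposed to compound for 48 hours before ATP readout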
[3] = JHH-DIPG-1 glioma cell viability, MIPE5.0 library, CellTiter-Glo luminescence, qHTS (AID 1347067); conditions: JHH-DIPG-1 glioma viability, CellTiter-Glo ATP luminescence;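 also: cells exposed to compound for 48 hours before readout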
[4] = SU-DIPG-XXV glioma cell viability, MIPE5.0 library, qHTS (AID 1347068; cut-off not given, nearly all actives have IC50 up to about 30 µM;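 as to IC50: cells exposed to compound for 48 hours before viability readout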)
[5] = sensitizers of A549 cells to miR-34 induction, primary screen, imaging, A549 dox-inducible miR-34, nuclei and caspase counts (AID 1347080;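 active = compounds whose cell count with miR-34 switched on is under 0.7 times the count with it off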); conditions: A549 miR-34 inducible, Hoechst nuclei count, 48 h
[6] = survival rescue of mitochondrial mutant cells in low glucose, primary screen, MELAS cybrids, Rieske KO mouse fibroblasts, CellTiter-Glo (AID 1508586;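 active = mean z-score across replicates of 1.96 or higher in either the MELAS or the Rieske mutant cell line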;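 also: z relative to plate mean and SD of compound and empty wells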)
[7] = SU-DIPG-VI glioma cell viability, MIPE4.0 library, CellTiter-Glo luminescence, qHTS (AID 1347066; cut-off not given, nearly all actives have AC50 up to about 30 µM;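 also: cells exposed to compound for 48 hours before readout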); conditions: CellTiter-Glo ATP luminescence
[8] = ovarian cancer cell viability with rucaparib, profiling panel, oncology-focused library, rucaparib conditional (AID 1508598;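 active = normalized viability below 100% at a tested concentration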); conditions: patient-derived ovarian cancer cells, CellTiter-Glo viability, 144 h, stronger effect = lower value
[9] = stronger effect = lower value, cell number ratio, induced over uninduced
[10] = measured here: relative caspase fold change +Dox/-Dox
[11] = measured here: total cells with miR-34 induction, stronger effect = lower value
[12] = measured here: total cells without miR-34 induction
[13] = MELAS cybrid survival, CellTiter-Glo 48 h, stronger effect = higher value
[14] = Rieske KO mouse fibroblast survival, CellTiter-Glo 72 h

With `CC(C)[C@](O)(c1ccc2cc(OC(F)F)c(OC(F)F)cc2c1)c1cn[nH]n1` as the compound, how does the outcome [1] read?
The outcome was “inactive”.

What about the outcome [2] of the same compound?
Its outcome is “inactive”.

And the outcome [3]?
The outcome was “inactive”.

And the outcome [4]?
Its outcome is “inactive”.

What does the source list for `COc1ccc(C(=O)N2CCN(C(=O)/C=C/c3ccc(Br)cc3)CC2)cc1`?
outcome [1]: inactive; outcome [2]: inactive; outcome [3]: inactive; outcome [4]: inactive

With `CN1CCN(C(=O)[C@H]2[C@@H](C(=O)O)[C@H]3CC[C@@H]2O3)CC1` as the compound, how does the outcome [1] read?
The outcome was “inactive”.

What about the outcome [2] of the same compound?
The outcome was “inactive”.

What about the outcome [3] of the same compound?
Its outcome is “inactive”.

What about the outcome [4] of the same compound?
The outcome was “inactive”.

Which results are given for `Cc1cc(OCc2nnc(SC3CCCC3)n2-c2cccnc2)ccc1-c1ccc(S(C)(=O)=O)cc1`?
AC50 [1]: 8.33 µM (active); AC50 [2]: 8.33 µM (active); AC50 [3]: 2.09 µM (active); outcome [4]: inactive; fold change [5, 9]: 0.88 (inactive); fold change [5, 10]: 0.499; cell count [5, 11]: 1100; cell count [5, 12]: 1250; z-score [6, 13]: 0.698 (inactive); z-score [6, 14]: -0.0239

What does the source list for `Nc1nc(OC(c2ccc(-c3cccc(F)c3)cc2)C(F)(F)F)cc(-c2ccc(C[C@H](N)C(=O)O)cc2)n1` (stereo partly drawn)?
outcome [1]: inactive; outcome [2]: inactive; outcome [4]: inactive

Which AC50 [1] does the source give for `C/C(=C\c1csc(C)n1)[C@@H]1C[C@@H]2O[C@]2(C)CCC[C@H](C)[C@H](O)[C@@H](C)C(=O)C(C)(C)[C@@H](O)CC(=O)N1` here?
Its AC50 is 0.0148 µM (active).

What about the AC50 [2] of the same compound?
Its AC50 is 0.0118 µM (active).

What about the IC50 [4] of the same compound?
The IC50 was 3.32 µM (active).

Which outcome [1] does the source give for `NC(=O)[C@@H](CCC(F)(F)F)N(Cc1ccc(-c2ncon2)cc1F)S(=O)(=O)c1ccc(Cl)cc1` here?
Its outcome is “inactive”.

And the outcome [7]?
Its outcome is “inactive”.

And the outcome [3]?
The outcome was “inactive”.

Which outcome [1] does the source give for `[O-][n+]1cccc(-c2nc3c(Cl)cccc3cc2[C@@H](Nc2ncnc3cccnc23)C(F)(F)F)c1` here?
Its outcome is “inactive”.

What about the outcome [3] of the same compound?
Its outcome is “inactive”.

Which outcome [1] does the source give for `O=C(/C=C/N1C[C@H]2C[C@@H]1CN2c1ccccn1)c1ccccc1O` here?
Its outcome is “inactive”.

What about the outcome [3] of the same compound?
Its outcome is “inactive”.

With `CC(Nc1ncnc2nc[nH]c12)c1cc2cccc(Cl)c2c(=O)n1-c1ccccc1` (stereo not drawn) as the compound, how does the AC50 [1] read?
Its AC50 is 18.6 µM (active).

What about the AC50 [2] of the same compound?
Its AC50 is 18.6 µM (active).

What about the fold change [5, 9] of the same compound?
Its fold change is 0.872 (inactive).

And the fold change [5, 10]?
The fold change was 0.835.

And the cell count [5, 11]?
The cell count was 6590.

What about the cell count [5, 12] of the same compound?
The cell count was 7550.

What about the z-score [6, 13] of the same compound?
The z-score was -0.147 (inactive).

And the z-score [6, 14]?
Its z-score is -0.173.

Which outcome [1] does the source give for `[2H]C([2H])(Nc1nc(-c2ccccc2C([2H])(C([2H])([2H])[2H])C([2H])([2H])[2H])ncc1C)c1ccc(-n2ccnn2)cc1` here?
The outcome was “inactive”.

What about the outcome [2] of the same compound?
Its outcome is “inactive”.

And the outcome [4]?
The outcome was “inactive”.

With `Cc1[nH]nc2ncc(C(=O)N3CCC[C@H]3c3ccc(Cl)cc3)cc12` as the compound, how does the outcome [1] read?
Its outcome is “inactive”.

And the outcome [2]?
Its outcome is “inactive”.

What about the outcome [4] of the same compound?
Its outcome is “inactive”.

With `CCCC1OC2C[C@H]3[C@@H]4CCC5=CC(=O)C=C[C@]5(C)[C@H]4C(O)C[C@]3(C)[C@]2(C(=O)CO)O1` (stereo partly drawn) as the compound, how does the outcome [1] read?
Its outcome is “inactive”.

And the outcome [7]?
Its outcome is “inactive”.

And the outcome [4]?
The outcome was “inactive”.

With `CO[C@@H]1[C@H](N(C)C(=O)c2ccccc2)C[C@H]2O[C@]1(C)n1c3ccccc3c3c4c(c5c6ccccc6n2c5c31)C(=O)NC4` as the compound, how does the AC50 [1] read?
Its AC50 is 1.66 µM (active).

And the outcome [7]?
The outcome was “inactive”.

What does the source list for `COC(=O)[C@H]1[C@@H](O)[C@@]2(O)c3c(OC)cc(O[C@@H]4O[C@@H]([C@@H](O)CO)CO[C@H]4OC)cc3O[C@@]2(c2ccc(OC)cc2)[C@@H]1c1ccccc1`?
AC50 [1]: 8.33 µM (active); AC50 [2]: 5.25 µM (active); outcome [4]: inactive

What does the source list for `Cc1cc(N2CCOCC2)ccc1Nc1nc(NC2CCCCC2)c2[nH]cnc2n1`?
AC50 [1]: 2.35 µM (active); AC50 [2]: 7.42 µM (active); AC50 [3]: 14.8 µM (active); IC50 [4]: 20.9 µM (active); fold change [5, 9]: 0.907 (inactive); fold change [5, 10]: 0.505; cell count [5, 11]: 3720; cell count [5, 12]: 4100; z-score [6, 13]: -0.538 (inactive); z-score [6, 14]: -2.79

For `Nc1nccn2c(C3CCC(C(=O)O)CC3)nc(-c3cc4cccc(Cl)c4[nH]3)c12` (stereo not drawn), which AC50 [1] is on record?
Its AC50 is 4.17 µM (active).

What about the AC50 [2] of the same compound?
Its AC50 is 2.63 µM (active).

What about the outcome [4] of the same compound?
The outcome was “inactive”.

Which results are given for `COc1cccc(Nc2ncnn3ccc(CN4CC[C@@H](N)[C@H](O)C4)c23)c1`?
AC50 [1]: 14.8 µM (active); outcome [3]: inactive; outcome [4]: inactive

Which AC50 [1] does the source give for `CN[C@H]1CN(c2ccc3c(=O)c(C(=O)O)cn(-c4nccs4)c3n2)C[C@@H]1OC` here?
The AC50 was 0.762 µM (active).

What about the AC50 [2] of the same compound?
The AC50 was 4.28 µM (active).

What about the viability ([8]; at 0.000305 µM, OCI-C5x cells, with rucaparib 10 µM, 100% = cells with rucaparib alone) of the same compound?
Its viability is 118% (inactive).

And the viability ([8]; at 0.000305 µM, OCI-C5x cells, without rucaparib)?
Its viability is 108% (inactive).

And the viability ([8]; at 0.000305 µM, OCI-P5x cells, with rucaparib 20 µM, 100% = cells with rucaparib alone)?
Its viability is 98.3% (active).

What about the viability ([8]; at 0.000305 µM, OCI-P5x cells, without rucaparib) of the same compound?
Its viability is 105% (inactive).

What about the viability ([8]; at 0.00122 µM, OCI-C5x cells, with rucaparib 10 µM, 100% = cells with rucaparib alone) of the same compound?
Its viability is 121% (inactive).

And the viability ([8]; at 0.00122 µM, OCI-C5x cells, without rucaparib)?
Its viability is 111% (inactive).

What about the viability ([8]; at 0.00122 µM, OCI-P5x cells, with rucaparib 20 µM, 100% = cells with rucaparib alone) of the same compound?
Its viability is 92.3% (active).

And the viability ([8]; at 0.00122 µM, OCI-P5x cells, without rucaparib)?
The viability was 97.9% (active).

What about the viability ([8]; at 0.00488 µM, OCI-C5x cells, with rucaparib 10 µM, 100% = cells with rucaparib alone) of the same compound?
Its viability is 107% (inactive).

And the viability ([8]; at 0.00488 µM, OCI-C5x cells, without rucaparib)?
Its viability is 103% (inactive).

What about the viability ([8]; at 0.00488 µM, OCI-P5x cells, with rucaparib 20 µM, 100% = cells with rucaparib alone) of the same compound?
The viability was 100% (inactive).

And the viability ([8]; at 0.00488 µM, OCI-P5x cells, without rucaparib)?
The viability was 98.6% (active).

What about the viability ([8]; at 0.0195 µM, OCI-C5x cells, with rucaparib 10 µM, 100% = cells with rucaparib alone) of the same compound?
The viability was 110% (inactive).

And the viability ([8]; at 0.0195 µM, OCI-C5x cells, without rucaparib)?
The viability was 110% (inactive).

And the viability ([8]; at 0.0195 µM, OCI-P5x cells, with rucaparib 20 µM, 100% = cells with rucaparib alone)?
The viability was 93.2% (active).

What about the viability ([8]; at 0.0195 µM, OCI-P5x cells, without rucaparib) of the same compound?
Its viability is 95.3% (active).

And the viability ([8]; at 0.0781 µM, OCI-C5x cells, with rucaparib 10 µM, 100% = cells with rucaparib alone)?
Its viability is 110% (inactive).

What about the viability ([8]; at 0.0781 µM, OCI-C5x cells, without rucaparib) of the same compound?
Its viability is 92.5% (active).

And the viability ([8]; at 0.0781 µM, OCI-P5x cells, with rucaparib 20 µM, 100% = cells with rucaparib alone)?
The viability was 91.4% (active).

What about the viability ([8]; at 0.0781 µM, OCI-P5x cells, without rucaparib) of the same compound?
The viability was 91.4% (active).

And the viability ([8]; at 0.313 µM, OCI-C5x cells, with rucaparib 10 µM, 100% = cells with rucaparib alone)?
The viability was 143% (inactive).

What about the viability ([8]; at 0.313 µM, OCI-C5x cells, without rucaparib) of the same compound?
The viability was 119% (inactive).

And the viability ([8]; at 0.313 µM, OCI-P5x cells, with rucaparib 20 µM, 100% = cells with rucaparib alone)?
Its viability is 79.7% (active).

What about the viability ([8]; at 0.313 µM, OCI-P5x cells, without rucaparib) of the same compound?
The viability was 62.5% (active).

What about the viability ([8]; at 1.25 µM, OCI-C5x cells, with rucaparib 10 µM, 100% = cells with rucaparib alone) of the same compound?
The viability was 154% (inactive).

What about the viability ([8]; at 1.25 µM, OCI-C5x cells, without rucaparib) of the same compound?
Its viability is 118% (inactive).

What about the viability ([8]; at 1.25 µM, OCI-P5x cells, with rucaparib 20 µM, 100% = cells with rucaparib alone) of the same compound?
The viability was 63.6% (active).

And the viability ([8]; at 1.25 µM, OCI-P5x cells, without rucaparib)?
Its viability is 41.5% (active).
